{"source": "PubChem BioAssay (NCATS)", "note": "Records with an inconclusive call do not appear. A number with no mark means an inactive call. Calls of active or inactive are those of the source. The call rests on the fitted dose curve; in most records, active means well fitted inhibition curve with a large enough effect; inconclusive means small, poorly fitted or top-dose-only effect; inactive means no such curve, though single readings can be large or run the other way. On the % scale 0 is the no-effect control and ±100 the full control effect; potency means the concentration at half of the fitted maximal effect."}
{"test_system": "Zika virus NS2B-NS3 protease (linked construct)", "assay": "Primary screen NINDS Rhodamine qHTS for Zika virus inhibitors (AID 1347160); further: nearly all actives have a fitted effect of over 55% in size", "settings": "purified NS2B-NS3 protease, Rhodamine110 substrate fluorescence; series mostly up to 57.1 µM; activity change, negative = inhibition: at the top concentration", "from_the_text": "Avindra Nath, Ph.D., National Institute of Neurological Disorders and Stroke (NINDS), Bethesda, MD\nRadhakrishnan Padmanabhan, Ph.D., Georgetown University (GU), Washington D.C.\nZika Virus causes congenital defects, including microcephaly and is associated with Guillain-Barre syndrome, eningoencephalitis and myelitis in infected adult. […] Using a target-based approach, we hope to establish a screening paradigm to uncover novel, cell-active NS2B-NS3 protease (Zika Virus) specific inhibitors from NCATS' collection of small molecules using qHTS.\nFour assay panel was created to identify potential Zika Virus inhibitors. Namely, (1) GU unlinked NS2B-NS3 AMC tagged protease qHTS, (2) GU unlinked NS2B-NS3 Rhodamine tagged protease qHTS, (3) NINDS linked NS2B-NS3 AMC tagged protease qHTS, (4) NINDS linked NS2B-NS3 Rhodamine tagged protease qHTS. Active compounds were re-acquired and re-screened to confirm inhibition. Inhibitors were further screened against various confirmatory and counterscreens in dose response format.\nEarly Translation Branch (ETB)\nNational Center for Advancing Translational Sciences (NCATS), Rockville, MD\nNational Institute of Health (NIH), Bethesda, Maryland\nFor the linked assay, Nath lab (NINDS) provided the purified linked NS2B-NS3 protease which is consists of hydrophilic domain of NS2B linked to the NS3 protease domain by a flexible (-[…]-) linker. Control compound aprotinin is obtained from Thermo Scientific (#78432; Waltham, Massachusetts). Rhodamine110 substrate ([N-Cbz]-Nle-Lys-Arg-Arg-Rhod110-Arg-Arg-Lys-Nle-[N-Cbz]) was purchased from either Genscript or Bachem.\n1536-well Protease (Rhodamine110 Substrate) Assay:\nBriefly, 3 microL of enzyme (25 nM final concentration), in assay buffer (10 mM Tris-HCl pH 8.0 with 0.01% Tween 20) were dispensed into a 1,536-well solid-bottom black plate (Greiner Bio One, Monroe, NC). Twenty-three nL of compounds (final concentration range 7.28 nM to 114 microM) or control Aprotinin (final concentration range 3.47 nM to 114 microM) were transferred via Wako Pin-tool (Wako Automation, Richmond, VA). Samples were incubated (room temperature, protected from light) for 15 minutes followed by a 1 microL Rhodamine110 substrate addition (1.5 microM final concentration). Plates were then immediately read on a ViewLux High-throughput CCD imager (PerkinElmer, Waltham, MA) equipped with FITC fluorescence optics (480(20) nm excitation, 540(25) nm emission), then incubated (room temperature, protected from light) for 15 minutes (~15% conversion). The change in fluorescence intensity over the 15-minute reaction period was normalized against no-inhibitor and no-enzyme controls and the resulting percent inhibition data were fitted to a 4-parameter Hill equation. Aprotinin was used as intraplate control."}
{"smiles": "COc1ccc(-c2nc3ccc(C4=NNC(=O)CC4C)cc3[nH]2)cc1", "note": "(stereo not given)", "activity change, negative = inhibition": "24.8%"}
{"smiles": "O[C@@H](COc1cccc2ncccc12)CN1CCN(C2c3ccccc3[C@@H]3[C@H](c4ccccc42)C3(F)F)CC1", "note": "(stereo not given in full)", "activity change, negative = inhibition": "128%"}
{"smiles": "CC1=C(C(=O)Nc2cc3cn[nH]c3cc2F)C(c2ccc(C(F)(F)F)cc2)CC(=O)N1", "note": "(stereo not given)", "activity change, negative = inhibition": "-3.5%"}
{"smiles": "c1ccc(CNc2nc(N3CCOc4ccccc43)nc3c2CCCC3)cc1", "activity change, negative = inhibition": "21.6%"}
{"smiles": "COc1cc2nccc(Oc3ccc(NC(=O)Nc4cc(C)on4)c(Cl)c3)c2cc1OC", "activity change, negative = inhibition": "34.4%"}
{"smiles": "C[C@@]1(C(=O)Nc2ccc(F)nc2)CCCN1c1nc(Nc2cc(C3CC3)[nH]n2)c2cccn2n1", "activity change, negative = inhibition": "8.71%"}
{"smiles": "COc1nccc(-c2c(-c3ccc(F)cc3)ncn2C2CCC(O)CC2)n1", "note": "(stereo not given)", "activity change, negative = inhibition": "13.4%"}
{"smiles": "Cc1ccccc1C(C(=O)NC1CCCCC1)N(C(=O)CNc1ccc(C#N)cc1)c1cccc(F)c1", "note": "(stereo not given)", "activity change, negative = inhibition": "13%"}
{"smiles": "CNC(=O)c1cc(Oc2ccc(NC(=O)Nc3ccc(Cl)c(C(F)(F)F)c3)c(F)c2)ccn1", "activity change, negative = inhibition": "-25.3%"}
{"smiles": "Cc1cc(-c2ncc(CC(=O)Nc3ccc(-c4cnccn4)cn3)cc2C)ccn1", "activity change, negative = inhibition": "26.8%"}
{"smiles": "COc1ccc(-c2cc3nccn3c(Nc3ncccc3C(N)=O)n2)cc1OC", "activity change, negative = inhibition": "11.5%"}
{"smiles": "CCCCC(F)(F)[C@@]1(O)CC[C@H]2[C@H](CC(=O)[C@@H]2CCCCCCC(=O)O)O1", "activity change, negative = inhibition": "1.1%"}
{"smiles": "O=C(CO)N1CCC(c2[nH]nc(-c3ccc(Cl)cc3)c2-c2ccncn2)CC1", "activity change, negative = inhibition": "-18.8%"}
{"smiles": "Cn1c(=O)c(-c2c(Cl)cccc2Cl)cc2cnc(Nc3cccc(C(=O)O)c3)nc21", "activity change, negative = inhibition": "9.85%"}
{"smiles": "CCN1CCN(c2ccc(Nc3cc(N(C)C(=O)Nc4c(Cl)c(OC)cc(OC)c4Cl)ncn3)cc2)CC1", "activity change, negative = inhibition": "55.8%"}
{"smiles": "CCc1cccc(CC)c1NC(=O)N1Cc2[nH]nc(NC(=O)c3ccc(N4CCN(C)CC4)cc3)c2C1", "activity change, negative = inhibition": "14.6%"}
{"smiles": "CCC(=O)N1CCN(c2ccc(-n3c(=O)ccc4cnc5ccc(-c6cnc7ccccc7c6)cc5c43)cc2C(F)(F)F)CC1", "activity change, negative = inhibition": "-4.81% [at 10.7 µM]"}
{"smiles": "O=C1C(c2c(O)[nH]c3ccccc23)=Nc2ccccc21", "activity change, negative = inhibition": "8.23% [at 33.1 µM]"}
{"smiles": "Nc1ncnc2c1c(-c1cccc(OCc3ccccc3)c1)cn2C1CC(CN2CCC2)C1", "note": "(stereo not given)", "activity change, negative = inhibition": "534%"}
{"smiles": "CCNC(=O)c1noc(-c2cc(C(C)C)c(O)cc2O)c1-c1ccc(CN2CCOCC2)cc1", "outcome": "inactive"}
{"smiles": "NS(=O)(=O)c1ccc(Nc2nc(OCC3CCCCC3)c3[nH]cnc3n2)cc1", "activity change, negative = inhibition": "-3.31%"}
{"smiles": "Cc1ccccc1-n1c(Cn2nc(-c3cccc(O)c3)c3c(N)ncnc32)nc2cccc(C)c2c1=O", "activity change, negative = inhibition": "14.7%"}
{"smiles": "COc1ccc(CCC(=O)Nc2nc3ccc(Cl)cc3s2)cc1OC", "activity change, negative = inhibition": "35.3%"}
{"smiles": "Cc1nc2c([nH]1)CCN(C(=O)c1ccc(NC(=O)c3ccccc3-c3ccccc3)cc1)c1ccccc1-2", "activity change, negative = inhibition": "50.5%"}
{"smiles": "CN[C@@H](C)[C@H]1[C@H](O)C[C@@]2(C)[C@@H]3CC[C@H]4C(C)(C)[C@@H](NC)CC[C@@]45C[C@@]35CC[C@]12C", "outcome": "inactive [at 10.7 µM]"}
{"smiles": "CN(C)CCCNC(=O)c1ccc(-c2cc(O)c3ncccc3c2)cc1", "outcome": "inactive"}
{"smiles": "O=C(CC12CC3CC(CC(C3)C1)C2)Nc1cccc2nc(NCCNCCO)ccc12", "activity change, negative = inhibition": "190%"}
{"smiles": "CNc1nc(Nc2ccc(C(=O)N3CCOCC3)cc2OC)ncc1Cl", "outcome": "inactive"}
{"smiles": "O=S(=O)(O)c1ccc2cc(N=Nc3cc(S(=O)(=O)O)c4cccnc4c3O)ccc2c1", "Potency": "1.26 µM (active)"}
{"smiles": "CN(C)CCOc1cc(-c2cn[nH]c2)ccc1NC(=O)C1COc2ccccc2O1", "note": "(stereo not given)", "outcome": "inactive"}
{"smiles": "Cc1csc(-c2nnc(Nc3ccc(Oc4ncccc4-c4ccnc(N)n4)cc3)c3ccccc23)c1", "activity change, negative = inhibition": "60.6%"}
{"smiles": "C[C@@]1(c2cc(-c3cncnc3)c(F)cc2F)CCSC(N)=N1", "activity change, negative = inhibition": "43.3% [at 33.1 µM]"}
{"smiles": "Nc1ccc(-c2ccc3ncc4ccc(=O)n(-c5cccc(C(F)(F)F)c5)c4c3c2)cn1", "outcome": "inactive"}
{"smiles": "COc1cc2ncnc(Nc3cc(Br)c(O)c(Br)c3)c2cc1OC", "activity change, negative = inhibition": "13.6%"}
{"smiles": "CN(C)c1nc(Cc2ccc(NC(=O)c3ccc(C(F)(F)F)cc3)cc2)nc(N(C)C)c1CC(=O)O", "activity change, negative = inhibition": "11.9%"}
{"smiles": "Cc1c(C(=O)Nc2ccc(N3C[C@@H](C)O[C@@H](C)C3)nc2)cccc1-c1ccc(OC(F)(F)F)cc1", "activity change, negative = inhibition": "-11.5%"}
{"smiles": "COC(=O)N1CCN(Cc2cccc(NC(=O)Nc3ccc(C)nc3)c2F)CC1", "outcome": "inactive"}
{"smiles": "CN1CCN(c2cccc(Nc3nc4c(-c5ccc(S(C)(=O)=O)cc5)cccn4n3)c2)CC1", "outcome": "inactive"}
{"smiles": "Cc1cnc(CNC(=O)c2c(=O)c3ccc(N4CCCN(C)CC4)nc3n3c2sc2ccccc23)cn1", "activity change, negative = inhibition": "6.93% [at 10.7 µM]"}
{"smiles": "C=CC(=O)Nc1cccc(Sc2nc(Nc3ccc(N4CCN(C)CC4)cc3)ncc2Cl)c1", "activity change, negative = inhibition": "227%"}
